Among the data in ChEMBL document CHEMBL2218924, “A broad activity screen in support of a chemogenomic map for kinase signalling research and drug discovery” (Biochem J, 2013) are residual activity values, retold here.

Assay [1] deals with T1, Serine/threonine-protein kinase TBK1 (Homo sapiens) (UniProt Q9UHD2).
T1 sequence (whole entry): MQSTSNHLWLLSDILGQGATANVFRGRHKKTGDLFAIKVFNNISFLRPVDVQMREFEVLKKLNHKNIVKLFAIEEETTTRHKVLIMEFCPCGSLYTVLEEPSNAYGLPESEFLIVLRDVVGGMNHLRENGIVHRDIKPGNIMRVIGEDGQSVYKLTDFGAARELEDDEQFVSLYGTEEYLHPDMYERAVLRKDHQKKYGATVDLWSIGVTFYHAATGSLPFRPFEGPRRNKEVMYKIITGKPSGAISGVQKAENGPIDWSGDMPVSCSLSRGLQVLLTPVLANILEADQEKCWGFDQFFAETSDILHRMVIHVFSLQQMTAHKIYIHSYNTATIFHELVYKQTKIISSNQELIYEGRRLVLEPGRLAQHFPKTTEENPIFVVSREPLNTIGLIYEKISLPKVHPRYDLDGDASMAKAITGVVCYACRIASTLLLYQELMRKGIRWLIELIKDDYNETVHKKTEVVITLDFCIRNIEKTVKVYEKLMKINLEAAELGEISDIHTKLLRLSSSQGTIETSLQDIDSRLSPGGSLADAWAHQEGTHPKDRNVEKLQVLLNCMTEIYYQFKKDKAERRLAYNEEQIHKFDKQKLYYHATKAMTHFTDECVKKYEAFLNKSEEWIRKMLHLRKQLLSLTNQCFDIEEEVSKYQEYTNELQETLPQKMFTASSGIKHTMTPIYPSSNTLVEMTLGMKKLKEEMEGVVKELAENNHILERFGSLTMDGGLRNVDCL
Particulars: at 1 µM.

Assay [2] concerns the target T1, Serine/threonine-protein kinase TBK1 (Homo sapiens). As to conditions: at 10 µM.
Assay [3] has as its target T2, TGF-beta receptor type-1 (Homo sapiens) (UniProt P36897).
T2 sequence (whole entry): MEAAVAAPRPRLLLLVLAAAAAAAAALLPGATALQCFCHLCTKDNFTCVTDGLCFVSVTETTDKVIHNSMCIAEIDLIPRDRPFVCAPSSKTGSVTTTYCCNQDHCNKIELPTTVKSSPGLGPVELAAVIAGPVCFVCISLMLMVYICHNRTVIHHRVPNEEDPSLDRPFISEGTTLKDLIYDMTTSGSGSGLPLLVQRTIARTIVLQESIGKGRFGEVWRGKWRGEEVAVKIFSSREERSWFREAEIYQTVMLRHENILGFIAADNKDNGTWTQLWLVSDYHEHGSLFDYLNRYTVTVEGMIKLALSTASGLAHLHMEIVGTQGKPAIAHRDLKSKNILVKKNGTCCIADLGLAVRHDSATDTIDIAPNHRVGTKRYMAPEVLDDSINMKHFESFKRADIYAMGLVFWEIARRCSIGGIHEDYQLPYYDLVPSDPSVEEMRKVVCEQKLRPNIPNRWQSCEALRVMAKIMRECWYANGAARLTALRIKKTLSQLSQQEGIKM
As to conditions: at 1 µM.

The target in assay [4] is T2, TGF-beta receptor type-1 (Homo sapiens). Particulars: at 10 µM.
In assay [5] the target is Insulin-like growth factor 1 receptor (Homo sapiens) (UniProt P08069). Particulars: at 1 µM.
The target is the same in assay [6]. Particulars: at 10 µM.
Assay [7] addresses T3, Inhibitor of nuclear factor kappa-B kinase subunit alpha (Homo sapiens) (UniProt O15111).
T3 sequence (whole entry): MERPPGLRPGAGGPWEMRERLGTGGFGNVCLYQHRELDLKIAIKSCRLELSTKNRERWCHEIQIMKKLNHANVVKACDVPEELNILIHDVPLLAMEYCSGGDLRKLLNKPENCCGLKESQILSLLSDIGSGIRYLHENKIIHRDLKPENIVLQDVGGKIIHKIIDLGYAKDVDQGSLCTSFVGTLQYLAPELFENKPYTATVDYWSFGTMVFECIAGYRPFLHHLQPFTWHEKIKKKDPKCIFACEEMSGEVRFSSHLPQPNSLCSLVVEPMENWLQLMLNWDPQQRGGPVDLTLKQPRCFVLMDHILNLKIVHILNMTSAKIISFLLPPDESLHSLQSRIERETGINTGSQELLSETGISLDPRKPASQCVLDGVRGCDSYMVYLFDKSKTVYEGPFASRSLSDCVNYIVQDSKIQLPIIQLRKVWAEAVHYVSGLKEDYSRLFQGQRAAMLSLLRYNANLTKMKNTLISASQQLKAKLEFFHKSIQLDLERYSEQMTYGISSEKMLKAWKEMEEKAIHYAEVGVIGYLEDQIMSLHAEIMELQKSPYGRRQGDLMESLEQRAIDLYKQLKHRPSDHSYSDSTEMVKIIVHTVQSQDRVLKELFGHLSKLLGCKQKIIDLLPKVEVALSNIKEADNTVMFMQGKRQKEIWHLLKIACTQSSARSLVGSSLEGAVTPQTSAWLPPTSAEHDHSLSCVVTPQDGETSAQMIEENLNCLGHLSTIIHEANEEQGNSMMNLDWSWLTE
Particulars: at 1 µM.

Assay [8] addresses T3, Inhibitor of nuclear factor kappa-B kinase subunit alpha (Homo sapiens). Particulars: at 10 µM.
For assay [9], the target named is T4, Inhibitor of nuclear factor kappa-B kinase subunit beta (Homo sapiens) (UniProt O14920).
T4 sequence (whole entry): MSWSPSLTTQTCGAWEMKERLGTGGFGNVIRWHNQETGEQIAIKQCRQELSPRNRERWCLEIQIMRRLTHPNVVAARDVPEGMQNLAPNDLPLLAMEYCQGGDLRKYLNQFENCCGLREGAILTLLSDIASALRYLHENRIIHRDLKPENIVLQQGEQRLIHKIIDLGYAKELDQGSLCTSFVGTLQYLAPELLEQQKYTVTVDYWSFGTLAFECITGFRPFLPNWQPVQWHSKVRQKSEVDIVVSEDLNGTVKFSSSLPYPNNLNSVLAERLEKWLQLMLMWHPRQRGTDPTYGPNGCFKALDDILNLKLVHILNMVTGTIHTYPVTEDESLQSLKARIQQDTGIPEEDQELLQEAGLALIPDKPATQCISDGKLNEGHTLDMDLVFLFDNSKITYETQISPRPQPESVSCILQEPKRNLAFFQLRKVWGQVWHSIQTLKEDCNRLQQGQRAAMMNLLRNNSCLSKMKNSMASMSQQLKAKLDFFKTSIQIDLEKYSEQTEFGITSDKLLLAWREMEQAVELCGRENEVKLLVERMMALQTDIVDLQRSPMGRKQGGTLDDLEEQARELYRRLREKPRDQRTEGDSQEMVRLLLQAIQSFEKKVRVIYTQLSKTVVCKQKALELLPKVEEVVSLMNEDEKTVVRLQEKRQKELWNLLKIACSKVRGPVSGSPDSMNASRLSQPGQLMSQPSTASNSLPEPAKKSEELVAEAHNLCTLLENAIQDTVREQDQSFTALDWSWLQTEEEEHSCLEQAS
As to conditions: at 10 µM.

Chain of Insulin-like growth factor 1 receptor (Homo sapiens) (P08069 31-736 limits assumed): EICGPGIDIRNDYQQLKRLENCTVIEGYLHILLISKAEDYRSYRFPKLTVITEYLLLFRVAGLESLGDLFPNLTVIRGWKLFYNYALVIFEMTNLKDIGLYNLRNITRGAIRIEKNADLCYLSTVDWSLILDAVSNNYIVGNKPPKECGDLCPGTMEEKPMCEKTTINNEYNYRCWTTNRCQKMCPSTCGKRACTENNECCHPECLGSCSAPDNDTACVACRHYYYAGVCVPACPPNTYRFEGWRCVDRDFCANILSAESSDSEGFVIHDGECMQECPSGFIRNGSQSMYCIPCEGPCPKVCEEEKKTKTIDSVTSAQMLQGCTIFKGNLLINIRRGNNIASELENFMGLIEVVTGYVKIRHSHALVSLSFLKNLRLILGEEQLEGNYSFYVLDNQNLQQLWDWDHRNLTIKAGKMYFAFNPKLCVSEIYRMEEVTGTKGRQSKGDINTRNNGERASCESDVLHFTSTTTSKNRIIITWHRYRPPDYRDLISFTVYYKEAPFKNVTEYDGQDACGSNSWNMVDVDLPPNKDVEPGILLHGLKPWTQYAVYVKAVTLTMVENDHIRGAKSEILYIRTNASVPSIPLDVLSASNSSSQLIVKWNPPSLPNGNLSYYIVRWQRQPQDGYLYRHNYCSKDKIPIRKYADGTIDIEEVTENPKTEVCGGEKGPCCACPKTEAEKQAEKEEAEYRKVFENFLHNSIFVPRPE
Chain of Insulin-like growth factor 1 receptor (Homo sapiens) (P08069 741-1367 limits assumed): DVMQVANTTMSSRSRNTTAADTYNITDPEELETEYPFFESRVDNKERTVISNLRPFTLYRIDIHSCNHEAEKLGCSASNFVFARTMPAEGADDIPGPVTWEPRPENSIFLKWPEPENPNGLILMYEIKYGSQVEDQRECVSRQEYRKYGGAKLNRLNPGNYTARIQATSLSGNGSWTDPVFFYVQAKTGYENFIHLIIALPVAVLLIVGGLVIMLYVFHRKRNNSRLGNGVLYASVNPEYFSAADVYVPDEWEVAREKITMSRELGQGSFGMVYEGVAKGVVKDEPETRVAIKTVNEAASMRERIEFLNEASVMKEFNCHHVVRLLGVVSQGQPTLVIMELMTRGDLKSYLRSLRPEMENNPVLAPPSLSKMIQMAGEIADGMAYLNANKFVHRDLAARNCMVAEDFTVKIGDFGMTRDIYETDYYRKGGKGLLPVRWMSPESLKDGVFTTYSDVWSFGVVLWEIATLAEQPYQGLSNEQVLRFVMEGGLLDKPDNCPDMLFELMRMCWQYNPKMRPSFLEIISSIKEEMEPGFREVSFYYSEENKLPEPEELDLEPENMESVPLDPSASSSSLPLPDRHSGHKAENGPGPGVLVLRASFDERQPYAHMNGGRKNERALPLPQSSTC

A word on the residual activity: it is the signal under treatment as a percentage of the control signal. For the compound `Nc1cccc(-c2cc3c(Oc4cccc(O)c4)ncnc3[nH]2)c1`, the residual activity in [1] came out at 70%; in [2], 19%; in assay [3] it was 101%; in [4] it was 56%; in [5], 105%; in assay [6], 85%. Further, the figures for the residual activity in [7], in assay [8] and in [9] were 88%, 78% and 91%, respectively.
